Results reported in PubChem BioAssay AID624305 (National Center for Advancing Translational Sciences (NCATS), 2012).
Records with an inconclusive call do not appear. Where a call stands in place of a potency, no number is given. Activity calls are given as the source filed them. Calls come from the whole dose curve; as a rule, active = well fitted activation curve with a large enough effect; inconclusive = small, poorly fitted or top-dose-only effect; inactive = no such curve, though single readings can be large or run the other way.

Test: qHTS assay for re-activators of p53 using a Luc reporter: Hit Validation; note: nearly all actives have a fitted effect of over 75% in size
Conditions: p53-responsive luciferase reporter cells, luminescence, H1299 line expressing heat-sensitive Ala138Val p53; series mostly up to 46.1 µM
Method in brief: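 Hit confirmation with a 1:5 dilution series, at 37 deg C for 24 hrs, in H1299 cells co-expressing temperature-sensitive p53-A138V and p53-responsive luciferase. Nocodazole served as control; luminescence read after 10 min with detection reagent.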
Potency is the fitted concentration of half-maximal effect.

Compound	Potency	activation
CCn1c(=N)n(CCOc2ccc(OC)cc2)c2ccccc21	inactive	
CCOCC(=O)Nc1nc2ccc(OCC)cc2s1	16.4 µM (active)	
CC(=O)Nc1ccc(Nc2cc(C)nc3c(-c4ccccc4)cnn23)cc1	0.116 µM (active)	
O=C(Nc1ccc(-c2nc3cc(Cl)ccc3c(=O)o2)cc1)c1ccco1	inactive	
Cc1cccc(-n2c(C)cc(C(=O)NC3CCCCC3)c2C)c1	7.31 µM (active)	
CC(C)(C)c1nnc(SCC(=O)c2ccccc2)n(N)c1=O	inactive	
O=C(c1ccc(N2CCN(S(=O)(=O)c3ccccc3)CC2)c([N+](=O)[O-])c1)N1CCOCC1	inactive	
CC(/C=N/Nc1nc2ccccc2[nH]1)=C\c1ccccc1	0.651 µM (active)	
Cc1ccc(S(=O)(=O)NCCOc2nc(N(C)C)nc(N3CCOCC3)n2)cc1	inactive	
Cc1ccc(NC(=S)NCC2CCCO2)c(OC(F)F)c1 (stereo not given)	inactive	
OCCNc1nc(NCc2ccccc2)c2ccccc2n1		-3.8% [at 9.22 µM] (inactive)
Cc1ccnc(NC(=S)NC(=O)c2cccs2)c1	0.082 µM (active)	
CCOC(=O)c1c(NC(=O)C2COc3ccccc3O2)sc2c1CCN(Cc1ccccc1)C2 (stereo not given)	inactive	
OC(COc1ccc2cc(Br)ccc2c1)CN1CCCC1 (stereo not given)	inactive	
COc1ccc(C(C)(C)C)cc1NC(=O)Nc1ccc2c(c1)OCO2	inactive	
CCCCC(=O)N1CCCC(C)C1 (stereo not given)	inactive	
N#C/C(=C\c1ccccc1[N+](=O)[O-])c1nc(C2CC2)cs1	23.1 µM (active)	
O=C(N/N=C(\c1ccccc1)c1cccnc1)c1cccc(F)c1	16.4 µM (active)	
CC(C)c1ccc(OCC(=O)NC(C)c2ccccc2)cc1 (stereo not given)	inactive	
Cc1nc2cc(-c3ccccc3)nn2c(N)c1-c1ccccc1	0.411 µM (active)	
